# Compound activity from PubChem BioAssay.
# KB-V1 cytotox = KB-V1 MDR subline cytotoxicity; Potency, µM (series often up to 46.1 µM), most hits filed as cytotoxic; KB-V1 MDR cells viability, CellTiter-Glo, 72 h; 400,000 compounds, 3.4% hits; further: nearly all actives have a fitted effect of over 60% in size
#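 Readout: CellTiter-Glo luminescence, 10 min after addition. Cells: KB-V1 MDR subline, 72 h at 37 degrees C with compound. Analysis: corrected, normalized data fitted to concentration-effect curves.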
# KB-3-1 cytotox = kills parental KB-3-1 adenocarcinoma cells; AID 1347075; KB-3-1 viability, CellTiter-Glo ATP luminescence, 72 h; Potency, µM (highest dose often 46.1 µM), most hits filed as cytotoxic; 400,000 compounds, 1.4% hits; further: nearly all actives have a fitted effect of over 60% in size
#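 Viability of parental KB-3-1 cells, measured by CellTiter-Glo luminescence, followed a 72 h incubation at 37 °C with pinned compounds in phenol-red-free DMEM containing 10% FBS.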
# HT1080-NT tox = kills 2HG-producing HT-1080-NT fibrosarcoma cells. HT-1080-NT fibrosarcoma viability, CellTiter-Glo ATP luminescence, 48 h. Potency, µM (titrated, usually from 46.1 µM), for the others: at the top dose activity, negative = less viability, hits mostly cytotoxic. 360,000 compounds, 1.6% hits;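 further: NT is the 2HG producing partner of a matched IDH1 knockdown line; 0% = DMSO-treated cells and -100% = media-only wells without cells; nearly all actives have a fitted effect of over 55% in size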
#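 Viability of the 2HG-overproducing fibrosarcoma line after 48 hours of compound exposure at 37 degrees C was determined by luminescence with CellTiter-Glo, and concentration-effect curves were then fitted and categorized.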
# HT1080 IDH1KD tx = toxicity to HT-1080 IDH1 knockdown cells (counter line); 360,000 compounds, 2% hits; HT-1080 IDH1 knockdown viability, ATP luminescence, 48 h; Potency, µM (series often up to 46.1 µM), for the others: at the top dose activity, negative = toxicity, hits mostly cytotoxic;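 further: 0% = DMSO wells and -100% = cell-free medium wells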
#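 HT-1080-IDH1KD cells (IDH1 knocked down), 750/well in RPMI with 5% FBS, treated with compound 48 h at 37 degrees C. Viability by CellTiter-Glo luminescence, normalised to DMSO and no-cell wells; concentration-response curves classed.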
# TDP1 cell CPT = DT40-hTDP1 cell growth loss with CPT; Potency, µM (top dose mostly 46.2 µM), inactives show top-dose activity change, negative = growth inhibition, usual class: inhibitors; chicken DT40 Tdp1-/-;hTDP1 cells + 20 nM CPT, ATP luminescence, 48 h; 420,000 compounds, 12% hits; further: nearly all actives have a fitted effect of over 55% in size
#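 Cell growth measured by CellTiter-Glo luminescence after a minimum 48 h, 37 C compound exposure with 20 nM CPT in Tdp1-knockout DT40 cells stably expressing hTDP1, seeded 400/well; qHTS titration format.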
# DT40 TDP1 no CPT = qHTS for Inhibitors of human tyrosyl-DNA phosphodiesterase 1 (TDP1): qHTS in cells in absence of CPT. DT40 Tdp1-/- hTDP1 cells, no CPT, ATP luminescence, 48 h. Potency, µM (top dose mostly 46.2 µM), for the others: at the highest dose activity change, negative = growth inhibition, actives largely listed as inhibitors. 420,000 compounds, 15% hits. AID 686978, 2013; further: nearly all actives have a fitted effect of over 55% in size
#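 Cells were dispensed at 400 per well, compounds added by pin tool, plates incubated ≥48 hr at 37 °C, then CellTiter-Glo added for 30 min at room temperature before luminescence reading. Line: DT40 Tdp1-/- complemented with hTDP1; camptothecin omitted.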
# * = called active by the depositor; i = inactive; ? = inconclusive; nt = not tested or not shown; [ ] = remark or other dose. Compounds with a hit are over-represented: about 19% of the library has one in this group of screens. The call rests on the fitted dose curve; in most records, active means well fitted curve in the direction sought with a large enough effect; inconclusive means small, poorly fitted or top-dose-only effect, or another doubt; inactive means no such curve, though single readings can be large; an effect the other way counts as inactive or inconclusive. Unless noted, on the % scale 0 is the no-effect control and ±100 the full control effect; potency means the concentration at half of the fitted maximal effect.
SMILES,KB-V1 cytotox,KB-3-1 cytotox,HT1080-NT tox,HT1080 IDH1KD tx,TDP1 cell CPT,DT40 TDP1 no CPT
Cc1c(CC(=O)NCC(=O)O)c(=O)oc2cc3c(cc12)CCC(C)(C)O3,i,i,-2%,-1%,-2%,-10%
CC(C)c1ccc(N(C(=O)c2snc(C(N)=O)c2N)C(C(=O)NC2CCCC2)c2ccncc2)cc1 (configuration not stated),?,i,?,?,18µM*,23µM*
COc1nn(-c2ccccc2)c(=O)c(Cl)c1Cl,i,?,12µM*,13µM*,5.2µM*,4.6µM*
S=c1nc(C2COc3ccccc3O2)[nH][nH]1 (configuration not stated),i,i,-6%,-3%,-4%,-17%
COc1ccc(N=C2NC(=O)/C(=C\C=C\c3ccco3)S2)cc1,i,i,-3%,-2%,?,?
COc1ccc(CCN2C(=O)c3cccnc3C2=O)cc1OC,i,i,9%,11%,0%,6%
CC(C)c1ccc(NC(=O)C2(C)Cc3c(-c4ccc(C(N)=O)cc4)ccnc3O2)cc1 (configuration not stated),i,i,-19%,-13%,16µM*,16µM*
Cc1nc([N+](=O)[O-])cn1CC(=O)c1ccc(OC(F)(F)F)cc1,i,i,-4%,-6%,-15%,-6%
O=S(=O)(c1ccc(Oc2ccc(S(=O)(=O)N3CCOCC3)cc2)cc1)N1CCOCC1,15µM*,?,-3%,-2%[9.24 µM],?,?
Cc1ccc(S(=O)(=O)N2C[C@H]3n4c(=O)ccc(=O)n4C[C@H](OC(=O)NC4CC4)[C@@]3(O)C2)cc1,i,i,3%,6%,-13%,-12%
COc1ccc2cc(C(N)=O)c(=Nc3ccccc3)oc2c1,i,i,17%,-2%,?,15µM*
CCC(C)(C)n1nnnc1C(c1ccc(C)cc1)N1CCC(C)CC1 (configuration not stated),?,i,-27%,-22%,13µM*,?
O=C(COc1ccc([N+](=O)[O-])cc1)NCC1(N2CCOCC2)CCCCC1,nt,nt,nt,nt,-29%,?
Cc1ccc(-c2nnc(SCC(=O)N3CCCC3)o2)cc1C,i,i,-1%,1%,-5%,-26%
CN(C)c1ccc(O)c2c1CC1CC3[C@@H](N(C)C)C(=O)C(C(N)=O)=C(O)[C@]3(O)C(=O)C1=C2O (some centres not stated),i,i,nt,nt,8.2µM*,3.7µM*
CCOC(=O)N1CCC(N(CCN(C)C)C(=S)Nc2cc(C)cc(C)c2)CC1,i,i,-5%,-8%,-8%,-20%
NC1(C(=O)O)CCCCC1c1ccccc1 (configuration not stated),i,i,4%,2%,-9%,1%
Cc1ncc2c(c1O)COP(=O)(O)OC2,nt,nt,nt,nt,2%,-17%
Cc1ccc(CN=Cc2[nH]c3ccc(Br)c(Cl)c3c2O)cc1,i,i,-24%,18µM*,?,21µM*
CCCCNC(=O)C1(C)CCN1Cc1cccc2c(OC)cc(C(=O)OCC)cc12 (configuration not stated),?,i,?,?,?,13µM*
Cc1cc(C)cc(OCC(O)CN2CCN(Cc3ccc4c(c3)OCO4)CC2)c1 (configuration not stated),i,i,-10%,-20%,13µM*,21µM*
O=C(CSc1ccc2ccccc2n1)NCCCN1CCCC1=O,i,i,4%,1%,-4%,18%
CCN(CC)C(=O)c1cccc(-c2csc(C(C)(O)c3cccc(F)c3)n2)c1 (configuration not stated),?,i,?,?,18µM*,23µM*
COc1cc(/C=N/NC(=O)CCC(=O)Nc2ccc(Br)cc2)ccc1O,?,i,-1%,1%,5%,-17%
CCCCN(C)C(=O)Cn1cnc2sc(C)c(S(=O)(=O)N3CCN(c4ccccc4OC)CC3)c2c1=O,i,i,18%,16%,23µM*,23µM*
CCN(c1ccccc1)S(=O)(=O)c1ccc(Cl)c(NC(=O)CSc2nnc(C)s2)c1,i,i,-6%,-2%,?,?
